Compounds with a hit are over-represented: about 2.4% of the library has one in this group of screens.
FEN1 inhibitor = human FEN1 inhibition. 0.35% of 390,000 active. P39748. Potency, µM (highest dose often 114 µM), inactives show top-dose activity change, negative = inhibition, usual class: inhibitors. Recombinant FEN1 flap cleavage, fluorescence, 15 min; also: % is scaled to controls: 0 for no effect and ±100 for the full control effect; nearly all actives have a fitted effect of over 65% in size
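Compounds are tested as a concentration series against 10 nM FEN1; after a 15 min room-temperature preincubation, 50 nM substrate starts cleavage, with plate reads at 0 and 15 min. Normalized responses are fitted by a Hill equation.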
Pol kappa inh = DNA polymerase kappa (human) inhibition; Q9UBT6; purified Pol kappa, fluorescent DNA synthesis assay, 10 min; Potency, µM (series often up to 107 µM), for the others: at the top dose activity, negative = inhibition, usual class: inhibitors; 0.53% of 400,000 active; also: % is scaled to controls: 0 for no effect and ±100 for the full control effect
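Inhibition of 10 nM Pol kappa is measured by a fluorescent read-out at 0 and 10 min following addition of 50 nM substrate (final), with a 15-min room-temperature compound preincubation.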
Pol beta inh = DNA polymerase beta (human) inhibition; 1.3% of 340,000 active; P06746; Pol beta primer extension/strand displacement, fluorescence kinetic; Potency, µM (doses to about 114 µM), without a hit: top-dose activity change, negative = inhibition, hits mostly inhibitors; also: % is scaled to controls: 0 for no effect and ±100 for the full control effect
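Kinetic readout of DNA synthesis with strand displacement by Pol beta. Compound and 10 nM enzyme sit 15 min at room temperature; 50 nM substrate starts the reaction, read immediately and at 10 min.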
WRN inhibitor = WRN helicase (human) inhibition. Q14191. WRN helicase unwinding, fluorescent forked duplex, kinetic. Potency, µM (titrated, usually from 114 µM), inactives show top-dose activity change, negative = inhibition, actives largely listed as inhibitors. 0.46% of 360,000 active; also: % is scaled to controls: 0 for no effect and ±100 for the full control effect; nearly all actives have a fitted effect of over 55% in size
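Screening of the MLSMR collection measured strand separation of a quenched forked DNA duplex (100 nM) by 20 nM WRN with 2 mM ATP, all final. Compounds were preincubated with enzyme 15 min at room temperature.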
POLH inh = blocks human DNA polymerase eta activity; Q9Y253; recombinant Pol eta, fluorescent DNA replication assay; Potency, µM (doses to about 114 µM), for inactives: top-dose activity change, negative = inhibition, hits mostly inhibitors; 1.2% of 390,000 active; also: % is scaled to controls: 0 for no effect and ±100 for the full control effect
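Fluorescent replication assay: 50 nM final substrate added after a 15 min room-temperature compound preincubation with 10 nM enzyme. Signal taken at 0 min and again at 10 min.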
POLI inh = blocks human DNA polymerase iota activity | Potency, µM (top dose mostly 115 µM), inactives show at the top dose activity, negative = inhibition, most hits filed as inhibitors | Q9UNA4 | Pol iota fluorescent replication assay, 10 min | AID 588590 | 1% of 390,000 active
Target sequence (Q9UNA4 whole entry, looked up): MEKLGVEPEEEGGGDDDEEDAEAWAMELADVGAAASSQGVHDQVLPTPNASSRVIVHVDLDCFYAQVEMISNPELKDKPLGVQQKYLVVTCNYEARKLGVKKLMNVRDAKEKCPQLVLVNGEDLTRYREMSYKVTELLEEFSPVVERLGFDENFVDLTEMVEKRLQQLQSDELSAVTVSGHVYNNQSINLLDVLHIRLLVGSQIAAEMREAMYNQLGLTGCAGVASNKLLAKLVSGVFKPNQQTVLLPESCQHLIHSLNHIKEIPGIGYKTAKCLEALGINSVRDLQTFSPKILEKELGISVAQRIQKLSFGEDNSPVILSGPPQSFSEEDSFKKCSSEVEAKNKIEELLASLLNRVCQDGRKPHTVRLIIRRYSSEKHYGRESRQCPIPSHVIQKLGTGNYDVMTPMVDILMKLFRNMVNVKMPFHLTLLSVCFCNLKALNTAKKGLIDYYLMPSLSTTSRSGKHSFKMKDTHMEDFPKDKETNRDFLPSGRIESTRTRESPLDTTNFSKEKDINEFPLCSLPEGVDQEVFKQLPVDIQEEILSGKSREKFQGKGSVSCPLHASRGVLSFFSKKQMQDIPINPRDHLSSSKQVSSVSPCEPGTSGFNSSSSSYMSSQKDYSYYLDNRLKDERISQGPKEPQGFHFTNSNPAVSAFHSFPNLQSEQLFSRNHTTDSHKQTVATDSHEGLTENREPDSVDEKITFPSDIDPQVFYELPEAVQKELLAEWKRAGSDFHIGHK
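Fluorescent replication assay read twice, at 0 min and 10 min after adding 50 nM (final) substrate. Enzyme (10 nM) and compounds were first incubated 15 min at room temperature; enzyme-free buffer wells were negative controls.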
Active calls of the source: *; ? = inconclusive; / = no result shown; ! = not confirmed by another sample; [ ] = another dose, or the depositor's remark. Calls follow the shape of the dose curve; as a rule, active = well fitted curve in the direction sought with a large enough effect; inconclusive = small, poorly fitted or top-dose-only effect, or another doubt; inactive = no such curve, though single readings can be large; an effect the other way counts as inactive or inconclusive. Potency is read from the fitted curve at half-maximal effect.

SMILES | FEN1 inhibitor | Pol kappa inh | Pol beta inh | WRN inhibitor | POLH inh | POLI inh
O=C(Nc1ccc(Br)cc1)c1cc(Br)c(Br)s1 | / | 1.1%[19.4 µM] | / | / | / | /
O=C(CN1C(=O)NC2(CCOc3ccccc32)C1=O)c1ccc[nH]1 (configuration not stated) | 17.7% | -18.8% | / | -10.5% | ? | 39.8µM*
COc1ccc(NC(=O)c2cc(-c3ccco3)nc3ccccc23)cn1 | -34.0% | ? | / | -15.0%[11.6 µM] | 20µM* | 17.8µM*
Cc1cc(Nc2cccc(C(F)(F)F)c2)nc2ccc(NC(=O)c3ccc(N(C)C)cc3)cc12 | -22.4% | -11.6% | -16.4% | / | -20.2% | ?
Nc1ncccc1C(=O)OCC(=O)NC1CCCCCC1 | 14.9% | -26.3% | / | -0.4%[11.6 µM] | 79.4µM* | 22.8%
O=C(/C=C/c1cnc2ccccc2n1)NC12CC3CC(CC(C3)C1)C2 | -1.4% | -17.1% | 56.2µM* | -14.0% | 2.9% | 1.8%
O=C(Nc1nc(-c2cccs2)cs1)c1ccc([N+](=O)[O-])o1 | 5.0% | -13.1% | / | -12.5%[11.6 µM] | 79.4µM* | ?
O=C(O)CCN1C(=O)/C(=C\c2ccc(-c3nc4ccccc4s3)o2)SC1=S | -2.3% | -23.9% | ? | ? | 2.51µM* | -19.1%
COc1ccc(-c2cc3ccccc3oc2=O)cc1NC(=O)c1ccc([N+](=O)[O-])o1 | 6.7% | -11.0% | ? | -21.0% | ? | -3.7%
Cc1onc(-c2ccccc2)c1C(=O)Nc1sc2c(c1C#N)CCC2 | ? | ? | 20µM* | 50.1µM* | 28.2µM* | 20µM*
O=C(CSc1nn(-c2ccc(F)cc2)c(=S)s1)NC(=O)NCc1ccco1 | 5.1% | -3.5% | 44.7µM* | -14.0% | 2.3% | ?
CCCN1CNc2c(c(=O)[nH]c(=S)n2CCc2cc(C)ccc2C)C1 | -5.8% | -0.2% | / | / | / | 37.5%
O=C(NNc1cc(Br)c(O)c(Br)c1)c1ccccc1 | ? | ? | -4.7% | -30.1%[57.1 µM] | 4.8% | 22.4µM*
CC(=O)c1ccc(NC(=O)Cn2c(=O)nc(-c3ccccc3)c3ccccc32)cc1 | 11.0% | -9.1%[60.1 µM] | -18.3% | / | -9.5% | 70.8µM*
COc1ccc2nc3sc(C(=O)Nc4cc(Cl)c(OC)cc4OC)cc3cc2c1 | -13.6% | 0.0% | ? | / | ? | -5.0%
N#Cc1c(NC(=O)CCC(=O)O)sc2c1CCCCC2 | 0.2% | -12.6% | -10.3% | -30.1% | ? | ?
COc1cc(N)c2ncccc2c1Br | -18.9% | -26.6% | / | -2.3%[11.6 µM] | -4.1% | 31.6µM*
O=C(Nc1ccc(-c2nc3ccccc3o2)c(O)c1)c1cc(-n2cnnc2)ccc1Cl | ? | -1.2% | 35.5µM* | -22.0% | -20.3% | ?
O=C(CSc1nc2ccccc2o1)NC(=O)NCc1ccco1 | -15.1% | -16.5% | -3.6% | -14.1% | ? | -9.5%
CC(C(=O)c1ccccc1)[n+]1ccc(Cl)c2ccc(Cl)cc21 (configuration not stated) | -19.5% | 2.0% | / | / | / | -3.6%
O=C(NNC(=O)c1ccc2ccccc2c1)Nc1ccc(F)cc1 | -5.0% | -3.5% | 44.7µM* | 2.1% | -15.2% | ?
c1cn(-c2cc(-c3ccc4c(c3)OCO4)ncn2)cn1 | / | 25.1µM* | / | / | / | /
CCOc1ccccc1C(O)C1=CC(=O)c2ccccc2C1=O (configuration not stated) | -10.7% | ? | / | ? | 3.16µM* | 6.31µM*
O=C(C[n+]1ccccc1Cl)c1ccccc1 | -13.2% | -13.8% | / | / | / | 36.8%
CCOC(=O)C(CS)NCCN[C@@H](CS)C(=O)OCC (some centres not stated) | / | -0.5%[19.4 µM] | / | / | / | /
SMILES | FEN1 inhibitor | Pol kappa inh | Pol beta inh | WRN inhibitor | POLH inh | POLI inh
COc1ccccc1Nc1c2ccccc2nc2ccccc12 | ? | -21.0% | ? | -19.8% | -21.6% | 113.3%
COC(=O)c1ccc(-c2ccc(C3C4C=CCC(C)C4C(=O)N3Cc3ccccc3)c(F)c2)cc1 (configuration not stated) | 2.6% | -3.1% | / | / | / | 11.6%
C=C(C)CC(C)(C)C | / | 12.8%[60.1 µM] | / | / | / | /
Cc1nn(-c2ccccc2)c(Cl)c1/C=C1\SC(=S)N(CCCCCC(=O)O)C1=O | -14.5% | -6.6% | 27.4% | -22.8% | 25.1µM* | -18.0%
O=C(Nc1ccccc1C(=O)OCc1cc(=O)n2ccsc2n1)c1ccccc1Cl | 0.2% | -8.9%[60.1 µM] | 23.2% | / | 6.2% | 0.5%
C/C1=C2/[N-]C(C(CC(N)=O)[C@@]2(C)CCC(=O)NCC(C)OP(=O)([O-])O[C@H]2[C@@H](O)[C@@H](n3cnc4cc(C)c(C)cc43)O[C@@H]2CO)[C@]2(C)N=C(/C(C)=C3N=C(/C=C4N=C1C(CCC(N)=O)C\4(C)C)[C@@H](CCC(N)=O)[C@]\3(C)CC(N)=O)[C@@H](CCC(N)=O)[C@]2(C)CC(N)=O.CC(=O)O.[Co] (some centres not stated) | / | 2.7%[19.4 µM] | / | / | / | /
COCCN(Cc1cc2cc(C)ccc2n2nnnc12)C(=S)Nc1cccc(C)c1 | -1.0% | -17.8% | 5.7% | 3.5% | -6.6% | -14.0%
CC1CCCC(C)N1C(=O)COC(=O)c1ccc(S(=O)(=O)N(C)c2ccccc2)cc1 (configuration not stated) | -26.5% | -16.6% | / | -5.1% | -9.9% | 8.4%
CC(NC(=O)c1cnc2ccccc2n1)c1ccccc1 (configuration not stated) | -9.6% | -4.8% | 5.7% | -17.4% | -1.4% | 89.6%
CC[C@]12c3[nH]c4cc(-c5ccco5)ccc4c3CCN1C(=O)[C@@H](CC(=O)NCC13CC4CC(CC(C4)C1)C3)C[C@@H]2C(=O)N1CCN(C(=O)c2ccco2)CC1 | 4.0% | -25.6% | / | 4.3%[11.6 µM] | -13.4% | 28.2µM*
Cc1ccc(NC(=O)COc2cccc(/C=C3\SC(=S)N(CCC(=O)O)C3=O)c2)cc1Cl | 0.0% | 79.4µM* | ? | -15.0%[11.6 µM] | 44.7µM* | 50.1µM*
O=C(COc1ccccc1[N+](=O)[O-])Nc1cccc(S(=O)(=O)NC2=NCCCCC2)c1 | -9.0% | -33.5% | / | -28.8% | 20µM* | 79.4µM*
Cc1sc2ccccc2[n+]1CC(=O)c1ccc(F)cc1 | 0.5% | -18.1% | / | / | / | 25.7%
CN1C(=O)C(=C2CCCCCC2)SC1=S | 4.4% | 3.8% | -11.2% | 5.9% | -6.9% | -7.2%
COC1=CC(=Cc2c(N)n3nc(CC(=O)N4CCCCC4)sc3nc2=O)C=C(OC)C1=O | -31.6% | ? | 16.9% | -9.8%[11.6 µM] | 56.2µM* | ?
COc1ccc(C(=O)CSc2nnc(-c3cc(C)on3)o2)cc1 | -10.5% | -28.6% | 11.2µM* | -10.7% | -9.6% | -25.1%
CC(=O)c1ccc(NC(=S)N2CCN(c3ccccn3)CC2)cc1 | -19.1% | -0.9% | 17.5% | 5.5% | 89.1µM* | 21.8%
Cc1cc(C)cc(NC(=O)CCCN2C(=O)COc3ccc(C)cc32)c1 | -14.0% | -16.1% | ? | / | / | 16.9%
CCOc1ccc(NC(=O)NNC(=O)c2ccc(CC)s2)cc1 | -13.5% | -17.2% | 79.4µM* | -0.5%[11.6 µM] | -7.8% | ?
Cc1csc(NC(=O)CSc2nc3[nH]c(=O)cc(O)c3s2)n1 | -1.8% | -13.7% | / | -4.8% | 28.2µM* | 7.9%
Cc1ccc(S(=O)(=O)N2CCN(c3nc(-n4cccn4)nc4ccccc34)CC2)cc1 | ? | -3.4% | / | / | / | ?
O=C(O)CCC(=O)N1N=C(c2ccco2)CC1c1cccs1 (configuration not stated) | 9.3% | 4.4% | ? | -16.1% | -9.3% | -5.3%
CC(=O)Nc1cccc(NC(=O)Cc2cccs2)c1 | 12.9% | -19.7% | -13.4% | -0.5%[11.6 µM] | 35.5µM* | ?

Compound activity: PubChem, National Center for Advancing Translational Sciences (NCATS)
